# FBA Mtb inh – inhibitors of M. tuberculosis fructose-bisphosphate aldolase. 360,000 tested, 2.3% active. inhibition, % at 1 µM. AID 588726. purified M. tuberculosis FBA, fluorescence read-out. P9WQA3; in the data active = inhibition above about 27%;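 also: 0% = vehicle and 100% = reference inhibitor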
# BoNT F protease – blocks Botulinum neurotoxin F light chain protease; Multiplex microsphere protease cleavage assay, flow cytometry; inhibition, % at 10 µM; AID 588497; 360,000 tested, 0.22% active; in the data active = inhibition above about 35%, passing the limit was not always enough; inconclusive = no clear call, values can overlap the other calls; also: plate controls were buffer without enzyme for full effect and enzyme alone for no effect
# Anthrax LF prot – blocks Bacillus anthracis lethal factor protease | P15917 | 360,000 tested, 0.12% active | inhibition, % at 10 µM | multiplex microsphere protease cleavage assay, LF; also: plate controls were buffer without enzyme for full effect and enzyme alone for no effect
# Target sequence (P15917 whole entry, looked up): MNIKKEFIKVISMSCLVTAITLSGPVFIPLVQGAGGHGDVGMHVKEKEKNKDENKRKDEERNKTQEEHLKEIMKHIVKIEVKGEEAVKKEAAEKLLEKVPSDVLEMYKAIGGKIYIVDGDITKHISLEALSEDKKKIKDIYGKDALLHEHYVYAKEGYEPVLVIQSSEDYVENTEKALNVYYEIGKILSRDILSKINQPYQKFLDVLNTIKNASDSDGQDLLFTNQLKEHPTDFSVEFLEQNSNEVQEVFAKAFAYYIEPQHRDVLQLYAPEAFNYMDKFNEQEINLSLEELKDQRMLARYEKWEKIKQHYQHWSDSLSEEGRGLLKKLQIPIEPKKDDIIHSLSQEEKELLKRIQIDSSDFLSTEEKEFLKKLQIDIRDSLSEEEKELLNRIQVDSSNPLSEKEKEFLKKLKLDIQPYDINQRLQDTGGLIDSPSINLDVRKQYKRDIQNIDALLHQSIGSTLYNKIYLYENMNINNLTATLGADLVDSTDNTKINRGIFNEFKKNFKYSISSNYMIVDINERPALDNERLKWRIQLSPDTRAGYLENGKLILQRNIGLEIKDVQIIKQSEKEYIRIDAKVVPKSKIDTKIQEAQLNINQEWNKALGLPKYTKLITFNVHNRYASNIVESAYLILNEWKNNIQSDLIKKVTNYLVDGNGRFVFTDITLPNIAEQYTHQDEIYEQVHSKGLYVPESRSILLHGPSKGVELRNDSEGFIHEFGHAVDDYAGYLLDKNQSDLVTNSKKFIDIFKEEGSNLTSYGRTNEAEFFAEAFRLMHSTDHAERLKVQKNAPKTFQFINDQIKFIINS
# Autofluor counter – flagged as autofluorescent in microsphere protease counterscreen; compound autofluorescence counterscreen, microsphere flow cytometry; stronger effect = higher value; fluorescence intensity (concentration not given with the values); 360,000 tested, 3.1% active; AID 624483; in the data active = fluorescence intensity above about 16000; inconclusive = no clear call, values can overlap the other calls
# BoNT-A LC inh2 – blocks Botulinum neurotoxin A light chain protease; inhibition, % at 10 µM; multiplex microsphere protease substrate cleavage, flow cytometry; 360,000 tested, 0.17% active; AID 588499; also: plate controls were buffer without enzyme for full effect and enzyme alone for no effect
# GDH-TPI counter – counter-screen for M. tuberculosis FBA inhibitors: GDH-TPI coupled enzymes | inhibition, % at 4.8 µM | 360,000 tested, 1.2% active | GDH-TPI coupled enzyme counterscreen, NADH absorbance; in the data active = inhibition above about 30%;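 also: 0% = DMSO wells and 100% = wells lacking the enzyme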
# The depositor's hits bear a star; ? = inconclusive; nt = not tested or not shown; + = active, no number. An excerpt weighted towards active compounds, which were near 6.7% of everything screened. Rule as the data show it, unless noted: active = inhibition above about 30%; inconclusive = no clear call, values can overlap the other calls; inactive = below that.
SMILES,FBA Mtb inh,BoNT F protease,Anthrax LF prot,Autofluor counter,BoNT-A LC inh2,GDH-TPI counter
Cc1cccc(NC(=O)c2cc3c(=O)n4ccccc4nc3n(CC(C)C)c2=N)c1,0,-5,2,6244,0,-5
COC(=O)c1c(NC(=O)c2nn(C)cc2Cl)sc2c1CCCC2,0,5,-6,20893*,?,18
COCCOC(=O)c1c(N)n(Cc2ccccc2)c2nc3ccccc3nc12,+,?,0,4009,4,6
CCOC(=O)c1c(CN2CCC(C)CC2)oc2ccc(OC)cc12,2,-1,-2,20393*,0,-4
COC(=O)c1ccc(-n2cncn2)c(F)c1,1,-2,-1,23526*,?,5
CSc1ccc(/C=N/NC(=O)c2ccc(O)cc2)cc1,8,23,-1,2582,2,55*
Cc1cccc(Cn2nnc3ccccc32)c1O,1,-1,-5,3497,0,-9
Cn1c(CSCc2ccc(F)cc2)n[nH]c1=S,1,?,-1,4055,-7,6
CCC(C)Sc1nc(O)c(Cc2ccccc2)c(=O)[nH]1 (stereo not drawn),-1,22,-6,3914,0,-8
O=C1CC(c2ccc(S(=O)(=O)NCCOc3ccccc3)cc2)CN1 (stereo not drawn),-2,2,-2,21883*,3,-5
Cc1ccc(-n2nc3c(c2NC(=O)/C=C\c2ccc4c(c2)OCO4)CSC3)c(C)c1,3,-7,-6,6324,-1,20
CCOc1ccc(CN2CCC(=O)NC2=O)cc1,-1,4,-9,17829*,6,-13
COC(=O)c1c(C)oc(C)c1S(=O)(=O)N(C)C1CCCCC1,-3,-3,1,5999,0,-9
COc1ccc(-c2cc(-c3ccccc3)nc(=O)[nH]2)cc1,+,-10,0,5968,0,14
C[C@@]12N[C@@H](Cc3ccccc31)c1ccccc12,0,4,-12,5687,1,-9
O=C(O)c1cccc(CSc2nnc(Cc3ccccc3)o2)c1,-2,-2,1,22785*,?,12
O=C(O)C1C(c2ccccc2)C(C(=O)OCCCO)C1c1ccccc1 (stereo not drawn),-1,-2,-2,22890*,0,-5
COc1ccccc1N1CCN(C(c2ccc(N(C)C)cc2)c2nnnn2CCc2ccccc2)CC1 (stereo not drawn),5,-18,-6,5473,0,1
CCOC(=O)c1nn(-c2ccccc2)c(=O)cc1SC(C)CC (stereo not drawn),2,-3,0,23432*,-2,16
CC(=O)Nc1ccc(S(=O)(=O)C(C#N)c2nc3ccccc3nc2NCCO)cc1 (stereo not drawn),+,0,-8,3332,0,23
Cc1cc(N(CCCl)CCCl)ccc1C=NNC(=O)c1cccnc1,3,-12,-2,2996,-1,51*
CSc1nnc(-c2sccc2OCc2ccccc2)n1C,-1,-4,0,16539*,-1,22
O=Cc1cn(CCC(=O)O)nc1-c1cccc(Br)c1,2,-5,4,4242,0,-4
O=C(NN=Cc1ccc(N(CCCl)CCCl)cc1)C(=O)c1c[nH]c2ccccc12,-2,-7,2,4317,0,43*
CCOC(=O)C1CCN(C(=O)COc2ccc(S(=O)(=O)N3CCOCC3)cc2C)CC1,-2,1,1,5477,0,-1
SMILES,FBA Mtb inh,BoNT F protease,Anthrax LF prot,Autofluor counter,BoNT-A LC inh2,GDH-TPI counter
Nn1c(SCc2ccc(F)cc2)nnc1-c1ccccn1,-1,nt,nt,nt,nt,-3
S=C1CSc2ccccc2N1,1,-4,-8,3215,0,15
CC(C)c1cc(C(F)(F)F)nc(NNc2nc(C(C)C)cc(C(F)(F)F)n2)n1,-2,-3,-8,3496,0,5
CCCC(c1nnnn1CC1CCCO1)N1CCN(c2nc3ccccc3s2)CC1 (stereo not drawn),0,8,0,2316,1,7
CC(=O)Nc1ccc(Oc2ccccc2)cc1,0,-5,-11,5703,-2,-13
COc1ccc2nc(/C=N/NC(=O)CCNC(=O)OC(C)(C)C)ccc2c1,69*,?,-21,?,-1,52*
CCc1nnc(NC(=O)C2CCCN(c3nc4ccccc4s3)C2)s1 (stereo not drawn),-2,-1,1,19697*,0,-5
Nc1c(C(=O)c2ccccc2)oc2ccc(Br)cc12,4,-3,-4,20833*,-1,8
CC(OC(=O)c1cc(Cl)ccc1[N+](=O)[O-])C(=O)NC(C)c1ccc(F)cc1 (stereo not drawn),1,-1,-1,1973,0,8
COc1ccc(Cl)cc1S(=O)(=O)N1CCN(C(=O)c2n[nH]c(=O)c3ccccc23)CC1,0,-3,-2,4090,0,1
Cc1ccc(OCC(=O)NNC(=O)c2ccc(-n3cncn3)c([N+](=O)[O-])c2)cc1,-1,14,0,6027,0,-6
Fc1ccc(-c2nnc(Cc3nnc(-c4ccc(F)cc4)o3)o2)cc1,1,3,0,22771*,2,6
CCOC(=O)c1ccccc1NC(=O)c1ccc(Cl)c(S(=O)(=O)N2CCOCC2)c1,3,1,-9,21650*,?,-16
CCCc1cc(NCCN(C)C)n2c(nc3ccccc32)c1C#N,162*,?,-4,4183,-2,12
C=CCn1c(SCC(N)=O)nnc1-c1cc(Br)ccc1O,-4,-1,-4,21322*,?,3
Cc1ccccc1CC(=O)NC1CCN(C)CC1,0,-12,1,4268,1,-6
NC(=S)N/N=C/C=C/c1ccccc1,1,-7,-3,2438,-1,38*
Cn1c(=O)[nH]c(=O)c2c1nc(Br)n2CCOc1ccccc1,0,-1,9,3299,-1,5
O=C(Nc1cccc(C(F)(F)F)c1)c1ccc2nc(N3C(=O)CCC3=O)sc2c1,-1,2,-2,22304*,1,-5

# Assay outcomes as filed in PubChem BioAssay.
